This passage reports AC50 and outcome results from PubChem BioAssay (EPA / NIEHS).

Records with an inconclusive call do not appear. The source made the active and inactive calls. Rule for the calls, unless noted: active = hit-call score of the fitted dose curve at least 0.9, where 1 is the maximum; inactive = score below 0.9.

Assay [1] can be described thus: CCTE_Shafer_MEA_acute_spike_number: CCTE's Neural Acute Assay for Total Number of Spikes, Shafer Lab (AID 2284008).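 Note: curve fitted for decrease in spike count so AC50 reflects inhibitors.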 In short, it runs like this:
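Read-out is the total spike count over 40 min, expressed as percent change from each well's own pre-treatment baseline and fitted in the loss direction against DMSO. Rat cortical neurons were exposed at 0.03-40 uM on DIV 13 or 15.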

The nature of assay [2]: CCTE_Harrill_HTTr_Viability_MCF7: CCTE's 6-hour Cell Viability Assessment for the High-Throughput Transcriptomics (HTTr) Platform, in MCF-7 cells cultured in DMEM + 10% fetal bovine serum, Harrill Lab (AID 2284010). In outline:
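Viability measured through PI dye exclusion by high-content imaging at 6 h post-dosing.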

Assay [3] in a line: CCTE_Harrill_HTTr_Apoptosis_MCF7: CCTE's 6-hour Apoptosis Assessment for the High-Throughput Transcriptomics (HTTr) Platform, in MCF-7 cells cultured in DMEM + 10% fetal bovine serum, Harrill Lab (AID 2284011). In outline: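 MCF-7 (DMEM + 10% FBS), 384-well; 8-pt dilution series, 6 h chemical exposure; caspase-3/7 activation via CellEvent Caspase 3/7 Green, HCI; bidirectional fit vs DMSO.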

Assay [4] in a line: CCTE_Harrill_HTTr_CellCount_MCF7: CCTE's Cell Proliferation Assessment for the High-Throughput Transcriptomics (HTTr) Platform, Harrill Lab (AID 2284012; active = hit-call score of the fitted dose curve at least 0.9, where 1 is the maximum;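 note: count of Hoechst-stained nuclei per well by high-content imaging in MCF-7 cells; cells exposed to compound for six hours; intended direction is loss of nuclei count meaning fewer cells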). In outline: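 Nuclei counting (Hoechst, high content imaging) in MCF-7 after a 6 h treatment at eight concentrations. Activity fitted bidirectionally, DMSO as negative control.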
Assay [5] in a line: CCTE_Shafer_MEA_acute_burst_number: CCTE's Neural Acute Assay for Single-Electrode Bursts, Shafer Lab (AID 2284013). In outline:
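Spontaneous network activity of primary rat cortical neurons was recorded extracellularly on microelectrode arrays at 37 C, with 40-min periods before and during exposure to 0.03-40 uM compound on DIV 13 or 15.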

A short description of assay [6]: CCTE_Shafer_MEA_acute_burst_duration_mean: CCTE's Neural Acute Assay for Mean Burst Duration, Shafer Lab (AID 2284014).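 Note: hits are decreases in mean burst duration relative to DMSO controls.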 In short, it runs like this:
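Read-out is the per-well percent change in mean burst duration (first to last spike within a single-electrode burst) between 40-min recordings before and after compound. Cultures were primary rat cortical neurons on MEAs, dosed at 0.03-40 uM on DIV 13 or 15.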

Assay [7] in a line: CCTE_Shafer_MEA_acute_per_burst_spike_number_mean: CCTE's Neural Acute Assay for Average Number of Spikes Per Burst, Shafer Lab (AID 2284015).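 Note: hits are decreases in mean spikes per burst versus baseline.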 In outline: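 Percent change in mean spikes per single-electrode burst is compared between a 40 min baseline and a 40 min recording with compound (0.03-40 uM). Cultures were rat cortical neurons on MEA plates at DIV 13 or 15, recorded at 37 C, with DMSO as the negative control.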

A short description of assay [8]: CCTE_Shafer_MEA_acute_interburst_interval_mean: CCTE's Neural Acute Assay for Mean Interburst Interval, Shafer Lab (AID 2284016).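 Note: percent change of mean interburst interval versus each well's own pre-dose baseline; curves fitted for decrease in interburst interval relative to DMSO.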 In outline:
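Percent change in mean single-electrode interburst interval was calculated per well from 40 min recordings before and after compound (0.03-40 uM). Recordings were made at 37 C on rat cortical cultures at DIV 13 or 15, with spikes detected at 8x rms threshold.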

A short description of assay [9]: CCTE_Shafer_MEA_acute_burst_percentage_mean: CCTE's Neural Acute Assay for Percentage of Spikes in a Burst, Shafer Lab (AID 2284017).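 For AC50: curve fitted for loss of signal so potency reflects decreased burst percentage.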 In outline:
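Well-level mean burst percentage from a 40-min recording after compound (0.03-40 uM) expressed as percent change from a 40-min baseline at 37C. Cultures: primary rat cortical neurons on MEA, dosed on DIV 13 or 15; fitted downward relative to DMSO.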

A short description of assay [10]: CCTE_Shafer_MEA_acute_burst_percentage_std: CCTE's Neural Acute Assay for Standard Deviation of Burst Percentage, Shafer Lab (AID 2284018).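 Note: fitted in the negative direction so actives lower burst percentage SD.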 In short, it runs like this: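 Value is percent change from baseline in the across-electrode SD of spikes-in-bursts percentage, wells with >/= 10 active electrodes. Acute 40-min exposure to 0.03-40 uM on DIV 13 or 15 rat cortical cultures, recorded at 37 C after 40-min baseline.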

The nature of assay [11]: CCTE_Shafer_MEA_acute_per_network_burst_spike_number_mean: CCTE's Neural Acute Assay for Average Number of Spikes in a Network Burst, Shafer Lab (AID 2284019).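 For AC50: curve fitted for loss of signal so actives reduce spikes per network burst.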 In short, it runs like this: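 Read-out is mean spike count per network burst, taken as percent change between a 40-min pre-exposure and a 40-min post-exposure recording per well. Rat primary cortical neurons on MEAs at 37 C, DIV 13 or 15; compounds at 0.03-40 uM.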

Assay [12] can be described thus: CCTE_Shafer_MEA_acute_per_network_burst_spike_number_std: CCTE's Neural Acute Assay for Standard Deviation of Number of Spikes in a Network Burst, Shafer Lab (AID 2284020).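 Note: fitted for decrease in spike-number SD versus DMSO so actives lower it.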 In short, it runs like this: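 Spontaneous network activity of primary rat cortical neurons is recorded extracellularly before and after a 40-min compound exposure (0.03-40 uM) at 37 C. The endpoint is the well's percent change in burst spike-number SD.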

For assay [13], the target named is Nucleoli Translocation, AR (gene 367) (UniProt P10275). The assay is described as follows: UPITT_HCI_U2OS_AR_TIF2_Nucleoli_Antagonist: University of Pittsburgh U2OS Androgen Receptor-Transcriptional Intermediary Factor 2 (AR-TIF2) Antagonism High Content Imaging Assay for Nucleoli Translocation (AID 2283997; active = hit-call score of the fitted dose curve at least 0.9, where 1 is the maximum). In short, it runs like this:
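Measured quantity was AR-RFP fluorescence localized to nucleoli in engineered U2OS cells also bearing TIF2-GFP, acquired on automated high-content imagers. Primary testing used 20 uM compound; actives were confirmed in triplicate wells.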

The target is the same in assay [14]. The assay is described as follows: UPITT_HCI_U2OS_AR_TIF2_Nucleoli_Agonist: University of Pittsburgh U2OS Androgen Receptor-Transcriptional Intermediary Factor 2 (AR-TIF2) Agonism High Content Imaging Assay for Nucleoli Translocation (AID 2283998; active = hit-call score of the fitted dose curve at least 0.9, where 1 is the maximum). In short, it runs like this: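 Readout is red (AR-RFP) fluorescence localized to nucleoli, measured by high-content imaging and analysed for increase relative to DMSO. Compound series spanned 0.195 to 50 uM final in 0.5% DMSO.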

Assay [15] deals with Ratio of Nucleoli Translocation and Cytoplasm, AR (gene 367) (UniProt P10275). The assay is described as follows: UPITT_HCI_U2OS_AR_TIF2_Nucleoli_Cytoplasm_Ratio_Agonist: University of Pittsburgh U2OS Androgen Receptor-Transcriptional Intermediary Factor 2 (AR-TIF2) Agonism High Content Imaging Assay for Ratio of Nucleoli Translocation and Cytoplasm (AID 2284000; active = hit-call score of the fitted dose curve at least 0.9, where 1 is the maximum;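 note: hits raise the red nucleolar to cytoplasm ratio above vehicle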). In outline: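 Read-out first: nucleolar-to-cytoplasm ratio of red (AR-RFP) signal, quantified by high-content imaging in U2OS cells co-expressing TIF2-GFP. Activity is scored as signal increase over DMSO. Single-point screening used 20 uM final (0.2% DMSO).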
Ratio of Nucleoli Translocation and Cytoplasm, AR (gene 367), sequence (P10275 whole entry, looked up): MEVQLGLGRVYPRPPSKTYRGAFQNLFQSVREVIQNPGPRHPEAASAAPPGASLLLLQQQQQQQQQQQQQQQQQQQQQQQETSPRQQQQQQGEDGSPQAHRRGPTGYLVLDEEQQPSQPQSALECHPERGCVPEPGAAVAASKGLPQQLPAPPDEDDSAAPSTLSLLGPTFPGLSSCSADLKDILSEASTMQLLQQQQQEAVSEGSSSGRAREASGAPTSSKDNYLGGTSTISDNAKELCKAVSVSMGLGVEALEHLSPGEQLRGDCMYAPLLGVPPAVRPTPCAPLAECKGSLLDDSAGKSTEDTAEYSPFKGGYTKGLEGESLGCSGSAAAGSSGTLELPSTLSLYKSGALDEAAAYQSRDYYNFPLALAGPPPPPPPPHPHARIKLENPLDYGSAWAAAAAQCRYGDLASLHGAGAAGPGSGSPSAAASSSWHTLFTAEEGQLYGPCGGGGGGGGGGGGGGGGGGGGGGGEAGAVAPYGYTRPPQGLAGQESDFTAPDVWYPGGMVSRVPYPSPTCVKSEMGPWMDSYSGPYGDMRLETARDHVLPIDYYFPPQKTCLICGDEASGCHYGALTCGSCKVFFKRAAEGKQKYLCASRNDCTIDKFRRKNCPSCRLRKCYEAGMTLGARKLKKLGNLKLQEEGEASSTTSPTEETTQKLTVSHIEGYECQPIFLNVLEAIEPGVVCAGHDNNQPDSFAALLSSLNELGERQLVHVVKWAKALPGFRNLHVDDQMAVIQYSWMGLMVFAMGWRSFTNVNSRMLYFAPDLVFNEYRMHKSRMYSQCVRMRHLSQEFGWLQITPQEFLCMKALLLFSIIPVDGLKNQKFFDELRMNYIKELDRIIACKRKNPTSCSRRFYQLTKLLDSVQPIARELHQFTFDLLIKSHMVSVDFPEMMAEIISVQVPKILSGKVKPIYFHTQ

A short description of assay [16]: CCTE_Harrill_HTTr_Apoptosis_DMEM_12hr: (Pilot) CCTE's 12-hour Apoptosis Assessment for the High-Throughput Transcriptomics (HTTr) Platform, in MCF-7 cells cultured in DMEM + 10% fetal bovine serum, Harrill Lab (AID 2283982). In outline:
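MCF-7 cells in DMEM + 10% FBS, exposed 12 h to an eight-point dilution series; caspase-3/7 activation imaged with CellEvent Green. Bidirectional fit versus DMSO.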

Assay [17] is described as follows: CCTE_Harrill_HTTr_Apoptosis_DMEM_24hr: (Pilot) CCTE's 24-hour Apoptosis Assessment for the High-Throughput Transcriptomics (HTTr) Platform, in MCF-7 cells cultured in DMEM + 10% fetal bovine serum, Harrill Lab (AID 2283983). In outline: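 MCF-7 cells in DMEM + 10% FBS, eight-point dilution series, 24 h exposure. Caspase-3/7 activation imaged by high-content imaging with CellEvent Caspase 3/7 Green. Bidirectional curve fitting against DMSO baseline.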

The nature of assay [18]: CCTE_Harrill_HTTr_Apoptosis_PRF_DMEM_6hr: (Pilot) CCTE's 6-hour Apoptosis Assessment for the High-Throughput Transcriptomics (HTTr) Platform, in MCF-7 cells cultured phenol red-free DMEM + 10% charcoal-stripped fetal bovine serum, Harrill Lab (AID 2283984). In outline:
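MCF-7 cells in phenol red-free DMEM + 10% charcoal-stripped FBS, eight-point dilution series, 6 h exposure. Caspase-3/7 activation imaged by high-content imaging with CellEvent Caspase 3/7 Green; bidirectional fit versus DMSO baseline.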

Assay [19] can be described thus: CCTE_Harrill_HTTr_Apoptosis_PRF_DMEM_24hr: (Pilot) CCTE's 24-hour Apoptosis Assessment for the High-Throughput Transcriptomics (HTTr) Platform, in MCF-7 cells cultured in phenol red-free DMEM + 10% charcoal-stripped fetal bovine serum, Harrill Lab (AID 2283986). In outline: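 MCF-7 cells in phenol red-free DMEM with 10% charcoal-stripped FBS, exposed 24 h across an eight-point dilution series. Caspase-3/7 activation imaged with CellEvent Green by high content imaging; bidirectional fitting against DMSO.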

In another assay the test system is DIO1 (gene 1733). The assay is described as follows: CCTE_GLTED_hDIO1: CCTE's human Deiodinase 1 (DIO1) Inhibition Assay, Great Lakes Toxicology and Ecology Division (GLTED) Lab (AID 2283987; active = hit-call score of the fitted dose curve at least 0.9, where 1 is the maximum;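 note: isolated human DIO1 enzyme in a cell-free setup rather than cells; enzyme activity read as free iodide liberated from substrate via Sandell-Kolthoff colorimetry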). In short, it runs like this:
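Inhibition of human deiodinase 1 is scored as reduced iodide liberation after a 3 h enzyme–chemical incubation, detected colorimetrically by the Sandell-Kolthoff reaction against DMSO controls.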

Nucleoli Translocation, AR (gene 367), sequence (P10275 whole entry, looked up): as above

The AC50 is the midpoint of the concentration-response curve, whichever way the signal moves. With `O=C(CCCN1CCC(O)(c2ccc(Cl)cc2)CC1)c1ccc(F)cc1`, the AC50 was 1.7 µM (active) in assay [1] and 0.451 µM (active) in [11]. Moreover, the outcome in [2], in [3], in [4], in assay [5], in assay [6] and in assay [7] was inactive. Besides, the outcome in [8], in [9], in [10] and in [12] was inactive.
As to `CN(C)CCOC(c1ccccc1)c1ccccc1`, the compound was called inactive in [13], in assay [14], in [15], in [2], in assay [3] and in [6]. Also, the compound was classed as inactive in assay [7], in assay [10], in assay [11] and in [12]. The AC50 in assay [1] was 4.98 µM (active); in assay [5] it was 3.11 µM (active); in [8], 7.21 µM (active); in [9] it was 5 µM (active).
Regarding `CCCCc1oc2ccccc2c1C(=O)c1cc(I)c(OCCN(CC)CC)c(I)c1`, the result in assay [16], in [18], in assay [2], in assay [3], in [4] and in [5] was inactive. Moreover, the compound was called inactive in [6], in assay [7], in assay [8], in assay [9], in assay [10] and in assay [11]. Besides, the outcome in assay [12] was inactive. The half-maximal activity concentration (AC50) is 81.6 µM (active) in assay [17], 74.5 µM (active) in [19] and 8.91 µM (active) in assay [1].
In the case of `c1cc2cccc3c4cccc5cccc(c(c1)c23)c54`, the outcome in assay [2] and in assay [3] was inactive.
Take `CC(C)(O)C(=O)c1ccccc1`: the result in [2] and in assay [3] was inactive.
As to `CC1=NN(c2ccccc2)C(=O)C1`, the outcome in assay [2] and in assay [3] was inactive.
Consider `CCCCCCC(C)(C)C(=O)O`, for which the compound was called inactive in assay [13], in assay [14] and in assay [15].
Turning to `CCCCCCCCCC=CCC1CC(=O)OC1=O` (stereo unspecified), the AC50 with DIO1 (gene 1733) is 31.9 µM (active). Further, the outcome in assay [13], in assay [15], in assay [2] and in assay [3] was inactive.
Turning to `Cc1ccc(N=Nc2c(O)ccc3ccccc23)c(C)c1`, the result in assay [2] and in assay [3] was inactive.
Regarding `CC1COCc2cc3c(cc21)C(C)(C)C(C)C3(C)C` (stereo unspecified), the AC50 in [13] was 9.92 µM (active). The outcome in assay [2], in assay [3] and in assay [4] was inactive.
As to `Cc1cc(Cc2cc(C)cc(C(C)(C)C)c2O)c(O)c(C(C)(C)C)c1`, the result in assay [2], in assay [3] and in assay [4] was inactive.
Consider `C[C@]12CC[C@@H]3c4ccc(O)cc4CC[C@H]3[C@@H]1C[C@@H](O)[C@@H]2O`, for which the outcome in assay [2], in assay [3] and in [4] was inactive.
With `C=CC(C)(CCC=C(C)C)OC(C)=O` (stereo unspecified), the outcome in assay [2], in assay [3] and in assay [4] was inactive.
For the compound `CC1=CC(=O)c2ccccc2C1=O`, the outcome in assay [2], in assay [3] and in assay [4] was inactive.
With `O=C(O)c1cccc(C(=O)O)n1`, the result in [2], in [3] and in [4] was inactive.
Take `COC1=CC(=O)C[C@@H](C)[C@]12Oc1c(Cl)c(OC)cc(OC)c1C2=O`: the outcome in assay [2], in assay [3] and in [4] was inactive.
As to `CCC(=O)O`, the outcome in assay [2], in assay [3] and in assay [4] was inactive.
As for `Cc1ccccc1C(OCCN(C)C)c1ccccc1` (stereo unspecified), the result in assay [2], in [3] and in assay [4] was inactive.
